The record followed here is PubChem BioAssay (NCATS).

Inconclusive results are not listed. Where a call stands in place of a potency, no number is given. Active and inactive are the calls of the source. The call rests on the fitted dose curve; in most records, active means well fitted inhibition curve with a large enough effect; inconclusive means small, poorly fitted or top-dose-only effect; inactive means no such curve, though single readings can be large or run the other way.
Potency means the concentration at half of the fitted maximal effect.

For this experiment, the target named is Retinal dehydrogenase 2 (Homo sapiens) (UniProt O94788). As to the kind of experiment: qHTS for Inhibitors of the Aldehyde Dehydrogenase Family (ALDH1A2) Confirmation screens (AID 2061314). Further: nearly all actives have a fitted effect of over 65% in size. The following applies: ALDH1A2 enzyme inhibition qHTS confirmation; series mostly up to 45.9 µM. Background: Quantitative high-throughput screening tests each substance at several concentrations.
Consider `O=S(=O)(Nc1ccc(OC(F)(F)F)cc1)c1ccc(N2CCCCS2(=O)=O)cc1`, for which the Potency entry was “inactive”.
With `COc1ccccc1CC(=O)NCc1cccnc1-n1cnc2ccccc21`, the Potency entry was “inactive”.
On to `COc1ccc(NC(=O)c2ccco2)cc1NC(=O)c1ccccc1[N+](=O)[O-]`, for which the Potency entry was “inactive”.
Take `CNC(=O)c1cc(C2CC2)nc2onc(C3CCCN3C(=O)c3cccc(Cl)c3)c12` (stereo not given): the Potency entry is “inactive”.
On to `Cc1ccccc1NC(=O)CSc1nc2ccccc2c2nc(CCn3cncc3C)nn12`, for which the Potency result is “inactive”.
As for `CCN(CC)S(=O)(=O)c1ccc2c(c1)N(CC(=O)N1CCN(c3cccc(C(F)(F)F)c3)CC1)C(=O)CO2`, the Potency result is “inactive”.
For `CC(C)OCCCn1c(SCc2ccccc2Cl)nc2c(sc3ccccc32)c1=O`, the Potency entry is “inactive”.
As to `CCc1noc(-c2nc(Cc3cccc(F)c3)no2)n1`, the Potency result is “inactive”.
Regarding `Cc1oc2ncnc(N3CCOCC3)c2c1C(=O)NCc1ccc(Cl)cc1`, the Potency entry is “inactive”.
For the molecule `O=C(NCC(=O)N1CCOCC1)c1ccc(-c2cnc3ccccc3c2)cc1`, the Potency result was “inactive”.
As for `O=S(=O)(NCCn1cc(-c2cncnc2)nn1)c1ccc(Cl)cc1`, the entry is “inactive”.
For `CCOc1ccccc1NC(=O)CN(C)S(=O)(=O)c1ccc(C(=O)N2CCOCC2)s1`, the Potency entry is “inactive”.
With `O=C(NCCOc1ccccc1)[C@@H]1C[C@@H](c2ccc(F)cc2)N([S+](=O)([O-])c2ccccc2)C1`, the Potency entry was “inactive”.
Regarding `Cc1nn(-c2ccc3nncn3n2)c(C)c1CCC(=O)Nc1ccc(OC(F)(F)F)cc1`, the Potency entry was “inactive”.
The result for `Cc1ccc(S(=O)(=O)N2CCCC(Cn3cnc4cccnc43)C2)cc1C` (stereo not given) reads “inactive”; that for `CCOc1ccc(C(=O)Nc2ccc(S(=O)(=O)N3CCCCC3c3cccnc3)cc2)cc1` (stereo not given), “inactive”; that for `O=c1c2nc(OCc3ccc(F)cc3)ccc2ncn1C1CC1`, “inactive”.
For the molecule `Cc1ccc(-n2c(SCc3ccccc3C)nc3[nH]ncc3c2=O)cc1C`, the Potency result is “inactive”.
As for `Cc1cccc(C(=O)N2CCCC(N3CCN(c4cccc(C(F)(F)F)c4)CC3)C2)c1` (stereo not given), the entry is “inactive”; as for `Cc1cccc(NC(=O)CSc2nc3ccccc3nc2N2CCOCC2)c1C`, “inactive”; as for `COc1ccc(C(=O)Nc2ccc(-c3cc(C(F)(F)F)nn3-c3ccccc3)cc2)cc1OC`, “inactive”.
As for `CCc1c(-c2ccccc2)nc2ccccc2c1C(=O)NC(C)c1ccccc1` (stereo not given), the Potency entry is “inactive”.
`COC(=O)c1ccccc1NC(=O)CSc1nc(-c2ccccc2)cc(C(F)(F)F)n1`: the Potency entry was “inactive”.
Consider `CC(C)Oc1ccc(CNC(=O)C2CCCCN2S(=O)(=O)c2ccc(F)cc2)cc1` (stereo not given), for which the Potency entry is “inactive”.
`CCc1ccc(C(=O)c2cnc3ccc(C)cc3c2S(=O)(=O)c2ccc(OC)cc2)cc1`: the Potency result was “inactive”.
With `CCc1nn(-c2ccccc2)c(Oc2cccc(C)c2)c1CCC(=O)N1CCOCC1`, the Potency entry is “inactive”.
With `O=c1cc2nc(-c3ccccc3)nc(SCc3cccc(Br)c3)n2[nH]1`, the Potency entry was “inactive”.
Take `Cc1ccc2cccc(NC(=O)COc3ccccc3[N+](=O)[O-])c2n1`: the Potency entry is “inactive”.
As for `COc1ccc(S(=O)(=O)NCC(c2ccco2)N2CCOCC2)cc1C` (stereo not given), the Potency result was “inactive”.
For the molecule `CN(C)C(=O)CN1C(=O)CO[C@H](c2ccc(NS(=O)(=O)c3cccc(F)c3)cc2)[C@H]1CO`, the Potency entry is “inactive”.
With `COc1cccc(-n2c(SCc3ccccc3C)nc3c([nH]c4ccccc43)c2=O)c1`, the Potency result is “inactive”.
The result for `COc1ccc(-c2nc(CNS(=O)(=O)c3cccc(F)c3)cs2)cc1` reads 5.76 µM (active); that for `COc1ccc(S(=O)(=O)N2CCCCC2)cc1C(=O)Nc1cccc(C(F)(F)F)c1`, “inactive”.
The result for `COc1ccc(-c2ccc(C(=O)Nc3cccc(C(F)(F)F)c3)cc2)nn1` reads “inactive”.
With `COc1ccc(-c2nocc2CCC(=O)NCCc2ccc(S(N)(=O)=O)cc2)cc1`, the Potency result was “inactive”.
`CCOc1ccc(C(=O)N(Cc2ccc(C(C)C)cc2)Cc2ccco2)cc1`: the Potency result is “inactive”.
In the case of `CCCCOc1cccc(C(=O)Nc2cc(NC(=O)c3ccco3)ccc2OC)c1`, the Potency entry is “inactive”.
Turning to `O=C(COc1ccccc1-c1nc(-c2ccccc2)no1)Nc1ccc([N+](=O)[O-])cc1`, the Potency entry is “inactive”.
Take `O=c1c2cn[nH]c2nc(SCc2cccc(Br)c2)n1-c1ccc(Cl)cc1`: the Potency entry is “inactive”.
For `COc1ccc(NS(=O)(=O)c2ccc3[nH]c(=O)ccc3c2)cc1OC`, the Potency entry is “inactive”.
